Assay outcomes deposited in PubChem BioAssay by National Center for Advancing Translational Sciences (NCATS).
In the library only some 9.3% were active in any assay of this set; here they are far more common.
SMN2 splice up: qHTS Assay for Enhancers of SMN2 Splice Variant Expression; HEK293 SMN2-luciferase splicing reporter, luminescence, 30-36 h; Potency, µM (doses to about 46.1 µM), for the others: top-dose activity change, positive = activation, most hits filed as activators; 210,000 compounds, 2.8% hits; AID 1458, 2008; also: % of control where 0% means no effect; nearly all actives have a fitted effect of over 55% in size
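qHTS luciferase splicing reporter: luminescence rises when SMN2 exon 7 is included in transfected HEK293 cells. Compound exposure lasted 30-36 h at 37C, with 4.5 mM final sodium butyrate as control, followed by a ONE-Glo read.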
FLuc modulator: qHTS profiling assay for firefly luciferase inhibitor/activator using purifed enzyme and Km concentrations of substrates (counterscreen for miR-21 project). purified FLuc, Km substrates, luminescence inhibition. 360,000 compounds, 6.9% hits. AID 588342, 2011. Potency, µM (highest dose often 57.5 µM), inactives show at the top dose activity change, negative = inhibition, most hits filed as inhibitors;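 also: plate controls were vehicle for no effect and reference inhibitor for full effect; nearly all actives have a fitted effect of over 55% in size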
Target sequence (P08659 whole entry, looked up): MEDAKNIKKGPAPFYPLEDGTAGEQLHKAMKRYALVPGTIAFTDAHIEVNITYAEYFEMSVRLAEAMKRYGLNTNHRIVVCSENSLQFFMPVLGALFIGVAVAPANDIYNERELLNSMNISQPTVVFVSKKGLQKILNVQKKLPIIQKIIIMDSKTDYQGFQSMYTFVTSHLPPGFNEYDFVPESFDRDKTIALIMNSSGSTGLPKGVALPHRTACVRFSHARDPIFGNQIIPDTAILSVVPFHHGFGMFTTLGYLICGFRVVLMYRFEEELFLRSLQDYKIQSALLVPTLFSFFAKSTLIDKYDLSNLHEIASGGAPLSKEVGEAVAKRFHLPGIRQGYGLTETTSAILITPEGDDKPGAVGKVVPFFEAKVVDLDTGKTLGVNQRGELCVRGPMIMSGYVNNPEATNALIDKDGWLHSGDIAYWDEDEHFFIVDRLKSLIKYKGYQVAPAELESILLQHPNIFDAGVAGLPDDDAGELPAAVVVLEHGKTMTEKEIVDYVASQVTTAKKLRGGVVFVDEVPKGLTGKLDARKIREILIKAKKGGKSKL
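Biochemical qHTS of compounds, final roughly 60 µM downward over six points, against 10 nM purified firefly luciferase using Km concentrations of substrates (10 uM D-luciferin, 10 uM ATP) in Tris acetate pH 7.5 buffer; luminescence output.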
ELG1 DNA repair: qHTS screen for small molecules that inhibit ELG1-dependent DNA repair in human embryonic kidney (HEK293T) cells expressing luciferase-tagged ELG1. 330,000 compounds, 2.3% hits. Potency, µM (doses to about 46.1 µM), for the others: top-dose activity change, negative = inhibition, actives largely listed as inhibitors. AID 504467, 2011. HEK293T ELG1-luciferase reporter, luminescence, 16 h; DNA damage induced by 5-fluorouridine; also: % is scaled to controls: 0 for no effect and ±100 for the full control effect; nearly all actives have a fitted effect of over 55% in size
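Reporter activity after DNA damage by 5-fluorouridine is monitored. Compound-treated cells incubate 16 hr at 37 °C, then ONE-Glo is added for 30 min before luminescence reading.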
NPC1 prom act: qHTS Assay for NPC1 Promoter Activators; Potency, µM (highest dose often 9.22 µM), inactives show at the top dose activation, most hits filed as activators; Huh7 NPC1 promoter luciferase reporter, 24 h; AID 485313, 2010; 320,000 compounds, 2.4% hits; also: % of control where 0% means no effect; nearly all actives have a fitted effect of over 60% in size
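Stable NPC1-promoter luciferase Huh7 line; cpd (DMSO) 24 h, 37 °C, 5% CO2; Amplite luciferase reagent 10 min RT; luminescence readout. qHTS format.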
Rab9 promoter act: qHTS Assay for Rab9 Promoter Activators | Potency, µM (top dose mostly 9.22 µM), without a hit: top-dose activation, negative = inhibition, actives largely listed as activators | 320,000 compounds, 2.8% hits | Huh7 Rab9 promoter-luciferase reporter, luminescence, 24 h; also: % of control where 0% means no effect; nearly all actives have a fitted effect of over 60% in size
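Steps: seed 1500 Huh7 Rab9-luc cells per well, rest 2 h at 37 °C; add compound in DMSO; incubate 24 h; add luciferase reagent, 10 min ambient; read luminescence.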
ELG1 genotoxic: qHTS screen for small molecules that induce genotoxicity in human embryonic kidney (HEK293T) cells expressing luciferase-tagged ELG1. Potency, µM (doses to about 46 µM), inactives show at the top dose activity change, positive = activation, actives largely listed as activators. HEK293T ELG1-luciferase reporter, luminescence, 16 h. 330,000 compounds, 1.3% hits; also: % of control where 0% means no effect; nearly all actives have a fitted effect of over 60% in size
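ELG1-luciferase HEK293T cells, 2,000/well; compound pinned in; 16 hr, 37 °C, 5% CO2; ONE-Glo, 30 min RT; luminescence on CCD imager.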
* marks the source's active call; other numbers are inactive results; ? = inconclusive; / = not tested or not shown; [ ] = remark or other dose. Calls follow the shape of the dose curve; as a rule, active = well fitted curve in the direction sought with a large enough effect; inconclusive = small, poorly fitted or top-dose-only effect, or another doubt; inactive = no such curve, though single readings can be large; an effect the other way counts as inactive or inconclusive. Potency is read from the fitted curve at half-maximal effect.

SMILES	SMN2 splice up	FLuc modulator	ELG1 DNA repair	NPC1 prom act	Rab9 promoter act	ELG1 genotoxic
CN(C)c1ccc(CNC(=O)c2ccc(Cn3c(SCc4ccccc4)nc4cccnc43)cc2)cc1	6%	2.7µM*	/	/	/	/
Cc1cc(=O)[nH]c(N/N=C/c2ccc(F)cc2)n1	/	?	?	16%	23%	7%
CCCNC(=O)c1cc(Cl)c(NC(=O)C2=C(C)OCCS2)cc1OC	/	?	-28%	-1%	3%	-7%
Brc1ccc(-c2csc(Nc3nc(-c4ccc(Br)cc4)cs3)n2)cc1	/	?	?	8%	2%	-11%
CCOc1ccc(C(=O)Nc2nc3ccccc3[nH]2)cc1OCC	-39%	?	?	9%	21%	-7%
COC(=O)NCc1ccc2c(c1)OCO2	?	8%	0%	-3%	-4%	0%
CCOc1ccc(N2C(=O)c3ccccc3NC2(C)CC)cc1 (centres undefined)	/	/	?	?	3.5µM*	?
COc1ccc(C(=O)NCCSc2ccccc2)cc1OC	14µM*	?	?	?	?	?
O=C1c2ccccc2C(=O)N1Cc1nc(-c2ccccn2)no1	-13%	-15%	/	/	/	/
Cn1c(C(=O)N2CCCC(C(=O)NCc3ccc4c(c3)OCO4)C2)cc2sccc21 (centres undefined)	-5%	-2%	?	-1%	-5%	-14%
C=CCc1ccccc1OCC(O)CN1CCN(CCN2C(=O)c3cccc4cccc(c34)C2=O)CC1 (centres undefined)	-91%	-13%	21µM*	1%	-12%	-14%
Cn1c(SCC(=O)Nc2ccc3nc(SCC(=O)N4CCCC4)sc3c2)nnc1-c1ccc(N)cc1	-5%	-13%	8.2µM*	-1%	-2%	-1%
CC(C)(C)c1ccc(C(=O)Nc2ccc(S(=O)(=O)Nc3cnc4ccccc4n3)cc2)cc1	/	13µM*	7%	1%	0%[1.84 µM]	3%
CSc1nccc(-c2sc(SC)c(C#N)c2-c2ccccc2)n1	/	3%	4%	-3%	3%	2%
COC(=O)c1ccc(N=NNc2cccc(Br)c2)cc1	5µM*	7.6µM*	?	1.3µM*	1.3µM*	?
Cc1ccc(-c2nnc(-c3ccccc3)o2)cc1	2.8µM*	2.7µM*	?	3.2µM*	1.4µM*	?
Clc1cccc(Nc2nnc(-c3ccccc3)c3ccccc23)c1	-47%	/	/	/	/	/
O=C(Nc1ccc(-c2csc(-c3ccccc3)n2)cc1)c1ccccc1Cl	-1%	?	5%	-4%	1%	-2%
CN(C)c1ccc(/C=N\NC(=O)c2cccc3cc[nH]c23)cc1	/	12µM*	?	22%	?	?
O=C(Nc1nc2cc3c(cc2s1)OCCO3)C1CCCCC1	/	0.43µM*	?	0.5µM*	0.32µM*	?
C/C(=N\Nc1ccccn1)c1ccc(OC(F)F)cc1	21%	15µM*	?	10%	26%	?
Cc1cc(NC(=O)c2cc3ncc(Br)cn3n2)no1	22%	?	7%	1%	-1%	15%
COc1ccccc1OCC(=O)Nc1cccc(N(C)S(C)(=O)=O)c1	14%	17µM*	5%	12%	0%	2%
O=C(CN1C(=O)c2ccccc2S1(=O)=O)c1ccccc1Cl	/	3µM*	?	-18%	?	-17%
Cc1nc(-c2ccc(C(F)(F)F)cc2)sc1C(=O)NN	/	?	?	?	29%	6%
